{
  "source": "PubChem BioAssay (NCATS)",
  "note": "Where “and” joins values, the source holds several entries; their conditions need not be identical. Equal values may be shown once. Results filed as inconclusive are left out. A call without a number means that no potency is given here. A number with no mark means an inactive call. Calls of active or inactive are those of the source. Calls follow the shape of the dose curve; as a rule, active = well fitted cell-killing curve with a large enough effect; inconclusive = small, poorly fitted or top-dose-only effect; inactive = flat fitted curve, though single readings scatter. Potency is read from the fitted curve at half-maximal effect.",
  "data": [
    {"test": "qHTS of pediatric cancer cell lines to identify multiple opportunities for drug repurposing: Primary screen for BT-37 cells (AID 1347094)", "details": "BT-37 viability, CellTiter-Glo luminescence, 48 h; series mostly up to 57.3 µM; activity change, negative = cytotoxic: at the top concentration", "text": "Drug repurposing or repositioning has been offered as a strategy for drug development in oncology programs. This approach has special potential for childhood cancers and other rare or orphan diseases, where the expected return on new drug development has been a disincentive to pharmaceuticals. […] In this project we exploit the poly-pharmacology of drugs to discover new indications via phenotypic screening of a panel of 19 well-characterized cell lines derived from solid tumors seen in children and adolescents. The goal is to identify approved drugs with previously unrecognized anticancer properties that has the potential to reveal new mechanisms and biological processes involved in carcinogenesis or drug resistance. We employed a titration-based paradigm (quantitative high-throughput screening or qHTS), where all compounds were tested at multiple concentrations for their effect on cell viability. Concentration-response curves (CRCs) were derived directly from the primary screen, and both potency and efficacy values were used to identify compounds with robust bioactivity profiles. We screened the NIH Chemical Genomics Center (NCGC) Pharmaceutical Collection (NPC) and Mechanism Interrogation Plate (MIPE) small molecule collections of approved and investigational compounds against these cell lines; and measured metabolically active cells after 48 hours of compound treatment as a proxy for cell viability. […] Assay Submitter: Nathalia J. Martinez, National Center for Advancing Translational Sciences, National Institutes of Health, Rockville, MD, USA; email: natalia.martinez@nih.gov Shen, M et al. Quantitative high-throughput phenotypic screening of pediatric cancer cell lines identifies multiple opportunities for drug repurposing. Oncotarget 2017 Dec 19;9(4):4758-4772. PMID 29435139.\nThe cells were obtained from University of North Carolina (UNC), Pediatric Preclinical Testing Program (PPT), and Coriell Institute (CI). qHTS cell viability assay: Cells were assayed in growth media at a density of 500-1,000 cells/well. Five microliters of cells were dispensed into 1,536-well, white, solid-bottom, TC-treated plates (Greiner Bio One) using a multidrop dispenser and incubated at 37 degrees C, 5% CO2, under a humidified atmosphere for 5 hours. Twenty-three nanoliters of compounds and controls (neutral control DMSO or positive control bortezomib at final concentration of 2.3 µM) were subsequently transferred by Kalypsys pintool. For primary screens, the MIPE collection was tested at 11-point dilutions (final concentrations range from 0.78 nM to 46 µM) and the NPC collection at 8-point dilutions (final concentrations range from 0.59 nM to 46 µM). Compounds tested in follow-up screens were assayed at 11-point dilutions. Cells were incubated for 48 hours, followed by addition of 3 µL of CellTiter-Glo (Promega). After a 15 min incubation at room temperature, samples were analyzed for luminescence intensity using a ViewLux High-throughput CCD imager equipped with clear filters.", "units": {"activity change, negative = cytotoxic": "%"}, "values": [
      {"molecule": "O=C(Nc1ccc([N+](=O)[O-])cc1Cl)c1cc(Cl)ccc1O", "Potency": "1.69 µM (active) and 1.37 µM (active)"},
      {"molecule": "CC[C@@]1(O)C(=O)OCc2c1cc1n(c2=O)Cc2cc3c(CN(C)C)c(O)ccc3nc2-1", "Potency": "19.5 nM (active) and 86.3 nM (active)"},
      {"molecule": "COc1ccc2[nH]cc(CCNC(C)=O)c2c1", "Potency": "inactive"},
      {"molecule": "CCOC(=O)C(C)(C)Oc1ccc(Cl)cc1", "activity change, negative = cytotoxic": -2.14},
      {"molecule": "Cc1ccccc1N1C(=O)c2cc(S(N)(=O)=O)c(Cl)cc2NC1C", "note": "(stereo not given)", "Potency": "inactive"},
      {"molecule": "COc1nc(C)nc(Cl)c1NC1=NCCN1", "Potency": "inactive"},
      {"molecule": "Cc1cc(C(C)(C)C)cc(C)c1CC1=NCCN1", "Potency": "inactive"},
      {"molecule": "CC12CC3CC(C)(C1)CC(N)(C3)C2", "Potency": "inactive"},
      {"molecule": "NC(CO)C(=O)NNCc1ccc(O)c(O)c1O", "note": "(stereo not given)", "Potency": "inactive"},
      {"molecule": "Cc1cn([C@H]2C=C[C@@H](CO)O2)c(=O)[nH]c1=O", "Potency": "inactive"},
      {"molecule": "Nc1ccn([C@H]2CC[C@@H](CO)O2)c(=O)n1", "Potency": "inactive"},
      {"molecule": "CN(C)CCC=C1c2ccccc2C=Cc2ccccc21", "activity change, negative = cytotoxic": -19.3},
      {"molecule": "CC#C[C@]1(O)CC[C@H]2[C@@H]3CCC4=CC(=O)CCC4=C3[C@@H](c3ccc(N(C)C)cc3)C[C@@]21C", "Potency": "0.243 µM (active)"},
      {"molecule": "O=C(CCCN1CCC(O)(c2ccc(Cl)cc2)CC1)c1ccc(F)cc1", "activity change, negative = cytotoxic": -25.3},
      {"molecule": "CCc1cccc2c3c([nH]c12)C(CC)(CC(=O)O)OCC3", "note": "(stereo not given)", "Potency": "inactive"},
      {"molecule": "CCC1(C)CC(=O)NC1=O", "note": "(stereo not given)", "Potency": "inactive"},
      {"molecule": "O=C(C1CCCCC1)N1CC(=O)N2CCc3ccccc3C2C1", "note": "(stereo not given)", "Potency": "inactive"},
      {"molecule": "CCCCc1oc2ccccc2c1C(=O)c1cc(I)c(OCCN(CC)CC)c(I)c1", "Potency": "30.9 µM (active)"},
      {"molecule": "CN(Cc1cnc2nc(N)nc(N)c2n1)c1ccc(C(=O)N[C@@H](CCC(=O)O)C(=O)O)cc1", "Potency": "9.8 nM (active) and 48.5 nM (active)"},
      {"molecule": "CC1(C)O[C@H]2CC(=O)OC[C@]23[C@H]2CC[C@@]4(C)[C@H](c5ccoc5)OC(=O)[C@H]5O[C@]54[C@]2(C)C(=O)C[C@@H]13", "Potency": "inactive"},
      {"molecule": "CC[N+](CC)(CC)CCOc1cccc(OCC[N+](CC)(CC)CC)c1OCC[N+](CC)(CC)CC", "Potency": "inactive"},
      {"molecule": "NS(=O)(=O)c1cc2c(cc1Cl)NCNS2(=O)=O", "Potency": "inactive"},
      {"molecule": "CS(=O)(=O)CCNCc1ccc(-c2ccc3ncnc(Nc4ccc(OCc5cccc(F)c5)c(Cl)c4)c3c2)o1", "Potency": "24.3 µM (active) and 27.6 µM (active)"},
      {"molecule": "NC12CC3CC(CC(C3)C1)C2", "activity change, negative = cytotoxic": 8.97},
      {"molecule": "COc1ccccc1N1CCN(CC(O)COc2cccc3ccccc23)CC1", "note": "(stereo not given)", "Potency": "inactive"},
      {"molecule": "CCN1CCCC1CNC(=O)c1cc(S(=O)(=O)CC)c(N)cc1OC", "note": "(stereo not given)", "activity change, negative = cytotoxic": 9.2},
      {"molecule": "COc1cc2c(c(OC)c1OC)-c1ccc(OC)c(=O)cc1[C@@H](NC(C)=O)CC2", "Potency": "6.2 nM (active) and 172 nM (active)"},
      {"molecule": "Cn1ccc2cc3c(cc21)CCN3C(=O)Nc1cccnc1", "Potency": "inactive"},
      {"molecule": "Cc1cnc(C(=O)NCCc2ccc(S(=O)(=O)NC(=O)NC3CCCCC3)cc2)cn1", "activity change, negative = cytotoxic": 6.26},
      {"molecule": "CC1(CN2CCC(n3c(=O)[nH]c4ccccc43)CC2)OCc2ccccc2-n2cccc21", "note": "(stereo not given)", "activity change, negative = cytotoxic": -2.64},
      {"molecule": "CCOC(=O)c1ncn2c1CN(C)C(=O)c1cc(F)ccc1-2", "activity change, negative = cytotoxic": 6.42},
      {"molecule": "CS(=O)(=O)Nc1ccc([N+](=O)[O-])cc1Oc1ccccc1", "activity change, negative = cytotoxic": -4.62},
      {"molecule": "COc1cc2nc(N3CCN(C(=O)c4ccco4)CC3)nc(N)c2cc1OC", "Potency": "24.3 µM (active)"},
      {"molecule": "Nc1c2c(nc3ccccc13)CCCC2", "Potency": "inactive"},
      {"molecule": "CC(CCc1ccc(O)cc1)NCCc1ccc(O)c(O)c1", "note": "(stereo not given)", "activity change, negative = cytotoxic": -19.1},
      {"molecule": "COc1ccc(CCN(C)CCCC(C#N)(c2ccc(OC)c(OC)c2)C(C)C)cc1OC", "note": "(stereo not given)", "Potency": "inactive"},
      {"molecule": "NCCS(=O)(=O)O", "Potency": "inactive"},
      {"molecule": "COc1ccccc1OCC(O)CN1CCN(CC(=O)Nc2c(C)cccc2C)CC1", "note": "(stereo not given)", "Potency": "inactive"},
      {"molecule": "Cn1c(=O)c2[nH]cnc2n(C)c1=O", "Potency": "inactive"},
      {"molecule": "CC(=O)OCC(CCn1cnc2cnc(N)nc21)COC(C)=O", "Potency": "inactive"}
    ]}
  ]
}
